# Measurements as given in PubChem BioAssay (EPA / NIEHS).
# Where “and” joins values, the source holds several entries; their conditions need not be identical. Equal entries are not always repeated. Records with an inconclusive call do not appear. More than one record can exist for a structure, and the calls need not agree. Calls of active or inactive are those of the source. How the source made its calls, unless noted: active means hit-call score of the fitted dose curve at least 0.9, where 1 is the maximum; inconclusive means response in the unintended direction; inactive means score below 0.9.
# Assays:
# [1] = system: rat Norepinephrine Transporter (NET), gene 83511; test: NVS_TR_rNET: NovaScreen (NVS) Transporter Assay for rat Norepinephrine Transporter (NET) (AID 2283373)
# In short: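 Competitive radioligand displacement at the rat NET using forebrain membrane preparations, 1 h incubation, filter-based scintillation readout. Primary testing in duplicate at a single 25 uM concentration; confirmed actives retested across concentrations.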
# [2] = biological target: human Dopamine Transporter (DAT), SLC6A3 (gene 6531) (UniProt Q01959); test: NVS_TR_hDAT: NovaScreen (NVS) Transporter Assay for human Dopamine Transporter (DAT) (AID 2283374);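 further: activity means loss of bound radioligand signal relative to DMSO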
# human Dopamine Transporter (DAT), SLC6A3 (gene 6531), sequence (Q01959 whole entry, looked up): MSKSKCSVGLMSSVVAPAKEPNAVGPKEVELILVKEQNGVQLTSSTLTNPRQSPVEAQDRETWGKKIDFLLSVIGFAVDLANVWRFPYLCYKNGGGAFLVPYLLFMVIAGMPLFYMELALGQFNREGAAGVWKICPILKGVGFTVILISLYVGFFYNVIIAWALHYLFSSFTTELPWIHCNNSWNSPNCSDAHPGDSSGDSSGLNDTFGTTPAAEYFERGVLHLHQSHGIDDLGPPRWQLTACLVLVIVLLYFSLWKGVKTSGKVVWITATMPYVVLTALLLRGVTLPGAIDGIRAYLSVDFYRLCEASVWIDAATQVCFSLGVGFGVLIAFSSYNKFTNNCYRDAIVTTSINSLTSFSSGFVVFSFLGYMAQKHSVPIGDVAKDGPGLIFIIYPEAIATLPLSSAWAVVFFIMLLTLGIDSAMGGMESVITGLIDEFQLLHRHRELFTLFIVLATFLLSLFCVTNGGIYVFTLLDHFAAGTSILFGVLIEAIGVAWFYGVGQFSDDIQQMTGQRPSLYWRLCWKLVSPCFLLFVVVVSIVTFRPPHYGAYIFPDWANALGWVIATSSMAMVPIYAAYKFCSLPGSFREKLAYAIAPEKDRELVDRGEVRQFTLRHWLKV
# In short: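 Duplicate single-point screening at 25 uM preceded concentration-series follow-up of actives. Binding was measured by competitive displacement of a radioligand from DAT protein, filter-counted by scintillation 1 h after dosing. Decrease relative to DMSO taken as activity.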
# [3] = biological target: human Norepinephrine Transporter (NET), SLC6A2 (gene 6530) (UniProt P23975); test: NVS_TR_hNET: NovaScreen (NVS) Transporter Assay for human Norepinephrine Transporter (NET) (AID 2283377);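 further: cell-free membrane protein extracted from CHO cells expressing human NET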;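 on AC50: displacement of radioligand from human NET seen as loss of scintillation signal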
# human Norepinephrine Transporter (NET), SLC6A2 (gene 6530), sequence (P23975 whole entry, looked up): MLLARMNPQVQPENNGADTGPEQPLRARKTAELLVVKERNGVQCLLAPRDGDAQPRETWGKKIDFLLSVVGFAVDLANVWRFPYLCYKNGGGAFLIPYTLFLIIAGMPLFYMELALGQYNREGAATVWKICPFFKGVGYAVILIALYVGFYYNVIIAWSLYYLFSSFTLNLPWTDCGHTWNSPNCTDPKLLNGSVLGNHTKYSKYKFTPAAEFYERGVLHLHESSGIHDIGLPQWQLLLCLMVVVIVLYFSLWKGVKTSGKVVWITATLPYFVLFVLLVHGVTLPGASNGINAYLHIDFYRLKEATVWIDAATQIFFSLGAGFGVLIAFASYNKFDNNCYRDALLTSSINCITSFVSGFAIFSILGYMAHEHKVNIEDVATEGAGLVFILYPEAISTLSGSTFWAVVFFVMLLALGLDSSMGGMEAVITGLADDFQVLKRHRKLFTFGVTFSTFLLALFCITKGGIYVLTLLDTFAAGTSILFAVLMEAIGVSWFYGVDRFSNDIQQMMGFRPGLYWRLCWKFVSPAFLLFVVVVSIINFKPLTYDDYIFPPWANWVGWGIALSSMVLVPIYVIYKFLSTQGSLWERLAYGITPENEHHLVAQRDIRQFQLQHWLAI
# In short: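 Single-concentration duplicate screen at 25 uM, then concentration-response for actives; displacement of specific radioligand from human NET in CHO membrane extracts, filter-based scintillation detection at 1 h relative to DMSO.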
# [4] = biological target: Agonist Androgen Response Element (ARE), AR (gene 367) (UniProt P10275); test: OT_AR_ARELUC_AG_1440: Odyssey Thera (OT) 24-hour CHO-K1 Luciferase Assay for Agonist Androgen Response Element (ARE) (AID 2283379)
# Agonist Androgen Response Element (ARE), AR (gene 367), sequence (P10275 whole entry, looked up): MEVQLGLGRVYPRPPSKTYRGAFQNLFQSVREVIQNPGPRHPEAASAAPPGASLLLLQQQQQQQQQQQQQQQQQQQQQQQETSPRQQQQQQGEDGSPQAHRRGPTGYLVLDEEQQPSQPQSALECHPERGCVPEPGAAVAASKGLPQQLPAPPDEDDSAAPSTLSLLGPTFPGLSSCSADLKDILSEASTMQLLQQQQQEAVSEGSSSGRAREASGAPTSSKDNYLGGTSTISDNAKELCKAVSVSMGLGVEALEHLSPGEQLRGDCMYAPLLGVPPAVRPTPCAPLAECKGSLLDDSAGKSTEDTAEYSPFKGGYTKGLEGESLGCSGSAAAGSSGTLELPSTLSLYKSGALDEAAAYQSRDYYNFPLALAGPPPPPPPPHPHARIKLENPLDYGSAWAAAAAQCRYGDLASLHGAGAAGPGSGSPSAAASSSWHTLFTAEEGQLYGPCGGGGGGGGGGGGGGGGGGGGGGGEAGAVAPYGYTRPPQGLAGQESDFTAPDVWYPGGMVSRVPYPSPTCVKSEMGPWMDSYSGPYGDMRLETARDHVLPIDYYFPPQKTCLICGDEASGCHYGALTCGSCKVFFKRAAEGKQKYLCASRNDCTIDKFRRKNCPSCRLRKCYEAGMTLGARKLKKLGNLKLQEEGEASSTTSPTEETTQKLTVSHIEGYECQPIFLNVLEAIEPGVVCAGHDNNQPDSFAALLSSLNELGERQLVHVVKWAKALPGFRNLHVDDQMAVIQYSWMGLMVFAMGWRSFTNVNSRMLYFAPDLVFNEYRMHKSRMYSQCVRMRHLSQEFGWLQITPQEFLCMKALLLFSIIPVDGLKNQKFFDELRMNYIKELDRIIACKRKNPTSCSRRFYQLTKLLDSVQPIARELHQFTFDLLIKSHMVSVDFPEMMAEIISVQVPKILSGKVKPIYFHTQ
# In short: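 Readout: luciferase bioluminescence from CHO-K1 ARE-luc cells, measured 24 h post-dosing; agonism = increased mean luminescence vs DMSO controls, fitted in positive direction.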
# [5] = biological target: Retinoic acid receptor RXR-alpha (Homo sapiens) (UniProt P19793); test: OT_NURR1_NURR1RXRa_0480: Odyssey Thera (OT) 8-hour HEK293T Protein Complementation Assay for Nurr1/retinoid X receptor (RXR) (AID 2283385)
# Retinoic acid receptor RXR-alpha (Homo sapiens), sequence (P19793 whole entry, looked up, the tested form may be a part): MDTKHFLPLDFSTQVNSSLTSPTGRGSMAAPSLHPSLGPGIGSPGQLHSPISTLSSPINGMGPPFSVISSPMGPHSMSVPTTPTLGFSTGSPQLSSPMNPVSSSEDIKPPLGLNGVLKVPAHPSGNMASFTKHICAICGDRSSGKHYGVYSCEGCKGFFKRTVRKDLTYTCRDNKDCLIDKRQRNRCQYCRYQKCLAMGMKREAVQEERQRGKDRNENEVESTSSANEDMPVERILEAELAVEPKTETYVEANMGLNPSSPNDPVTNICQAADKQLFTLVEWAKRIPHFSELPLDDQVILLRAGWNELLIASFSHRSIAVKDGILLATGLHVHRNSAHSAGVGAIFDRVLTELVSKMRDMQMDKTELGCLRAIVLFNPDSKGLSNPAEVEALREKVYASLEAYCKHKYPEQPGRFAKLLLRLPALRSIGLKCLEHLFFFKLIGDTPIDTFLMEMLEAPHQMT
# In short: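 Gain in fluorescent complementation signal over DMSO, measured 8 hours after chemical dosing of human kidney HEK293T cells, indicated enhanced Nurr1–RXRα association.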
# [6] = biological target: Retinoic acid receptor RXR-alpha (Homo sapiens) (UniProt P19793); test: OT_NURR1_NURR1RXRa_1440: Odyssey Thera (OT) 24-hour HEK293T Protein Complementation Assay for Nurr1/retinoid X receptor (RXR) (AID 2283386)
# In short: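 Cell-based binding reporter: HEK293T cells, 24 h exposure, fluorescence-detected fragment complementation, DMSO as baseline.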
# [7] = biological target: Peroxisome proliferator-activated receptor gamma (Homo sapiens) (UniProt P37231); test: OT_PPARg_PPARgSRC1_0480: Odyssey Thera (OT) 8-hour Protein-Complementation Assay for Peroxisome Proliferator-activated Receptor Gamma / SRC-1 Co-activator (AID 2283387);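 further: nuclear to cytoplasmic split Venus YFP fluorescence ratio reporting PPARg SRC-1 interaction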
# Peroxisome proliferator-activated receptor gamma (Homo sapiens), sequence (P37231 whole entry, looked up, the tested form may be a part): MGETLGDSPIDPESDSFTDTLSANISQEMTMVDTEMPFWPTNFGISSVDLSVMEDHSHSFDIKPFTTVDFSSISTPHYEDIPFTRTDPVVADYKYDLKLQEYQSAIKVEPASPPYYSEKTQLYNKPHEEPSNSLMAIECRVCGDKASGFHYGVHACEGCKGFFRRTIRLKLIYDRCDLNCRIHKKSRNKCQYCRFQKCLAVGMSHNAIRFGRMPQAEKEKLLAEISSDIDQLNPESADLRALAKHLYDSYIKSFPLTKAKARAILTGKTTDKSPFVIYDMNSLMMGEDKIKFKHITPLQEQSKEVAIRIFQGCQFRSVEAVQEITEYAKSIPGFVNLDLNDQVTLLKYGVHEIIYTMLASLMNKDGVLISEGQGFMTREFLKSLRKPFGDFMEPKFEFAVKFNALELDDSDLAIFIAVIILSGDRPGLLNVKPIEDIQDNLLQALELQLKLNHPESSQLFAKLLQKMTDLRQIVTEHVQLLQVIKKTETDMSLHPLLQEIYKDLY
# In short: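 Read-out: 488 nm N/C fluorescence ratio from complemented Venus YFP fragments, ≥350 cells per image, gain-of-signal fitted against DMSO baseline. Fusions of PPARg/SRC-1 with IFP1/IFP2 expressed transiently in HEK293T; compounds applied 8 h.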
# [8] = biological target: Peroxisome proliferator-activated receptor gamma (Homo sapiens) (UniProt P37231); test: OT_PPARg_PPARgSRC1_1440: Odyssey Thera (OT) 24-hour Protein-Complementation Assay for Peroxisome Proliferator-activated Receptor Gamma/ SRC-1 Co-activator (AID 2283388);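 further: nuclear to cytoplasmic ratio of reconstituted Venus YFP fluorescence in fixed imaged cells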
# In short: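 Protein-fragment complementation between PPARg and coactivator SRC-1 was measured by fluorescence imaging in transiently transfected HEK293T cells after 24 h treatment. Signal was quantified as N/C ratio in the 488 nm channel, with DMSO as negative control.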
# [9] = CEETOX_H295R_OHPREG: CeeTox H295R High-throughput Steroidogenesis Assay for OH-Pregnenolone (OHPREG) (AID 2283434; active means hit-call score of the fitted dose curve at least 0.9, where 1 is the maximum; inactive means score below 0.9); conditions: actives raise or lower the signal
# In short: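 Secreted 17alpha-hydroxypregnenolone measured by HPLC-MS/MS after liquid-liquid extraction. Human adrenal H295R cells received 48 h forskolin (10 uM) stimulation before 48 h chemical exposure at 0.1% final DMSO; MTT viability in same wells; bidirectional fit against DMSO.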
# [10] = CEETOX_H295R_OHPROG: CeeTox H295R High-throughput Steroidogenesis Assay for OH-Progesterone (OHPROG) (AID 2283435; active means hit-call score of the fitted dose curve at least 0.9, where 1 is the maximum; inactive means score below 0.9;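 on AC50: 17alpha-hydroxyprogesterone secreted into medium measured by HPLC-MS/MS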); conditions: actives raise or lower the signal
# In short: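 Human adrenocortical H295R cells, passage 10 or lower, were treated with chemical for 48 h after forskolin priming, and hormone output in the medium was quantified by LC-MS/MS.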
# [11] = CEETOX_H295R_ANDR: CeeTox H295R High-throughput Steroidogenesis Assay for Androstenedione (ANDR) (AID 2283436; active means hit-call score of the fitted dose curve at least 0.9, where 1 is the maximum; inactive means score below 0.9); conditions: actives raise or lower the signal
# In short: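 Medium from 48 h chemical-treated H295R adrenal cells was extracted with MTBE and androstenedione measured by LC-MS/MS. Activity was fit in both directions relative to DMSO. Cytotoxic concentrations were re-tested after dilution until MTT viability reached ≥70%.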
# [12] = CEETOX_H295R_ESTRADIOL: CeeTox H295R High-throughput Steroidogenesis Assay for Estradiol (AID 2283440; active means hit-call score of the fitted dose curve at least 0.9, where 1 is the maximum; inactive means score below 0.9;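 further: estradiol secreted into medium quantified by LC-MS/MS after dansyl derivatisation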); conditions: actives raise or lower the signal
# In short: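 Estradiol secreted into the medium was measured by tandem mass spectrometry after liquid-liquid extraction and dansylation. Human H295R cells had been forskolin-primed (10 uM, 48 h) before a 48 h chemical exposure with 0.1% DMSO.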
# [13] = biological target: Estrogen receptor (Homo sapiens) (UniProt P03372); test: OT_ERa_GFPERaERE_0480: Odyssey Thera (OT) 8-hour HeLa Transcription Induction Assay for Estrogen Receptor (AID 2283381; active means hit-call score of the fitted dose curve at least 0.9, where 1 is the maximum; inactive means score below 0.9)
# Estrogen receptor (Homo sapiens), sequence (P03372 whole entry, looked up): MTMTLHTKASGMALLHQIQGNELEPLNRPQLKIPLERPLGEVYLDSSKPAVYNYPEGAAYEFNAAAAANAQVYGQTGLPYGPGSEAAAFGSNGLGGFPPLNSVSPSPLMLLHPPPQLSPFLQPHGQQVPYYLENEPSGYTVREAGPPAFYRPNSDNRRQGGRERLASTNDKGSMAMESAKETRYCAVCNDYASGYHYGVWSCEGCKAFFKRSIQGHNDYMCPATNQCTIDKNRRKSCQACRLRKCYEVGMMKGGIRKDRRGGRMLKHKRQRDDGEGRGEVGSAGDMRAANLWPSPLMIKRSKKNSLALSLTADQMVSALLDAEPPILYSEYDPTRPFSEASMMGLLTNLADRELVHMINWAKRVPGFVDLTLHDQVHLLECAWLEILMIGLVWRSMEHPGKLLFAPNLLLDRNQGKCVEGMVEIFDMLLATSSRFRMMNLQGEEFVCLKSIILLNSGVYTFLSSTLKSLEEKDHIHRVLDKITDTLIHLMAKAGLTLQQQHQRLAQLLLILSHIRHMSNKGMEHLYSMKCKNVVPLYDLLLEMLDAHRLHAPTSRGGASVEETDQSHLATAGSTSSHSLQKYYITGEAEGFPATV
# In short: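 An 8 h HeLa transcription-induction format with a GFP reporter under ERE control, read by fluorescence microscopy; single endpoint fitted positively with DMSO as baseline.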
# [14] = biological target: Estrogen receptor (Homo sapiens) (UniProt P03372); test: OT_ERa_GFPERaERE_0120: Odyssey Thera (OT) 2-hour HeLa Transcription Induction Assay for Estrogen Receptor (AID 2283382)
# In short: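 Two-hour compound treatment of HeLa cells preceded microscopy imaging of an inducible fluorescent reporter. Image-based quantification gave one endpoint, analysed for signal increase relative to DMSO controls.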
# [15] = biological target: Bile acid receptor (Homo sapiens) (UniProt Q96RI1); test: OT_FXR_FXRSRC1_0480: Odyssey Thera (OT) 8-hour HEK293T Protein-Complementation Assay for Farnesoid X receptor/SRC-1 Co-activator (AID 2283383)
# Bile acid receptor (Homo sapiens), sequence (Q96RI1 whole entry, looked up): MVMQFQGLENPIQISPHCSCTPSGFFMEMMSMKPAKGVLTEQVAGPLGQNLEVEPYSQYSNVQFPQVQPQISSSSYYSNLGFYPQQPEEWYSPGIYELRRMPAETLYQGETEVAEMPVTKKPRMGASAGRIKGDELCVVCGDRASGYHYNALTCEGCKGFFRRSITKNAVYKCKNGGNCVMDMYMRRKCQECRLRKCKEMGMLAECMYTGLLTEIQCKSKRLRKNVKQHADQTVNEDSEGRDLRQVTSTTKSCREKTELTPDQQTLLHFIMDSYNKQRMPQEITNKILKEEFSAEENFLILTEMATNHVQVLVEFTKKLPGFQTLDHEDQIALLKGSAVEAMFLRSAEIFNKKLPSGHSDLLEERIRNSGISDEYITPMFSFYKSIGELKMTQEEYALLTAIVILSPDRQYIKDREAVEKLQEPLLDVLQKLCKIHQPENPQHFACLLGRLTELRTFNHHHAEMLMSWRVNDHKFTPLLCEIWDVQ
# In short: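 Readings were taken 8 h after dosing HEK293T cells in a split-reporter complementation format pairing FXR with SRC-1. Increased fluorescence relative to DMSO-treated wells defined activity.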
# [16] = CEETOX_H295R_11DCORT: CeeTox H295R High-throughput Steroidogenesis Assay for 11-Deoxycortisol (11DCORT) (AID 2283432; active means hit-call score of the fitted dose curve at least 0.9, where 1 is the maximum; inactive means score below 0.9;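 on AC50: 11-deoxycortisol secreted into the medium measured by LC-MS/MS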); conditions: actives raise or lower the signal
# In short: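 H295R cells; 10 uM forskolin prestim 48 h; compound in 0.1% DMSO 48 h; media extracted with MTBE; 11-deoxycortisol by LC-MS/MS, 7-point standard curve; gain/loss vs DMSO baseline; viability by MTT in same wells.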
# [17] = CEETOX_H295R_CORTIC: CeeTox H295R High-throughput Steroidogenesis Assay for Corticosterone (CORTIC) (AID 2283437; active means hit-call score of the fitted dose curve at least 0.9, where 1 is the maximum; inactive means score below 0.9); conditions: actives raise or lower the signal
# In short: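 Medium corticosterone was quantified by tandem mass spectrometry following 48 hours of chemical exposure (0.1% DMSO) in human H295R cells previously stimulated 48 hours with 10 uM forskolin. Viability checked by MTT; chemicals diluted and retested when viability fell below 70%.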
# [18] = CEETOX_H295R_CORTISOL: CeeTox H295R High-throughput Steroidogenesis Assay for Cortisol (AID 2283438; active means hit-call score of the fitted dose curve at least 0.9, where 1 is the maximum; inactive means score below 0.9;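 further: cortisol secreted into medium quantified by LC-MS/MS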); conditions: actives raise or lower the signal
# In short: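 Steroidogenesis in H295R, per modified OECD 456: 48 h forskolin (10 uM), then 48 h exposure, 0.1% DMSO. Cortisol by extraction and tandem MS; viability by MTT (570/650 nm); cytotoxic chemicals diluted and re-tested.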
# [19] = CEETOX_H295R_DOC: CeeTox H295R High-throughput Steroidogenesis Assay for DOC (AID 2283439; active means hit-call score of the fitted dose curve at least 0.9, where 1 is the maximum; inactive means score below 0.9); conditions: actives raise or lower the signal
# In short: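 H295R, fsk 10 uM ×48 h pre, cmpd ×48 h (0.1% DMSO). Media → MTBE extr. → LC-MS/MS, DOC. Bidirectional fit vs DMSO; MTT viability same wells, re-test diluted if <70%.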
# [20] = biological target: rat Serotonin Transporter (SERT), Slc6a4 (gene 25553) (UniProt P31652); test: NVS_TR_rSERT: NovaScreen (NVS) Transporter Assay for rat Serotonin Transporter (SERT) (AID 2283375)
# rat Serotonin Transporter (SERT), Slc6a4 (gene 25553), sequence (P31652 whole entry, looked up): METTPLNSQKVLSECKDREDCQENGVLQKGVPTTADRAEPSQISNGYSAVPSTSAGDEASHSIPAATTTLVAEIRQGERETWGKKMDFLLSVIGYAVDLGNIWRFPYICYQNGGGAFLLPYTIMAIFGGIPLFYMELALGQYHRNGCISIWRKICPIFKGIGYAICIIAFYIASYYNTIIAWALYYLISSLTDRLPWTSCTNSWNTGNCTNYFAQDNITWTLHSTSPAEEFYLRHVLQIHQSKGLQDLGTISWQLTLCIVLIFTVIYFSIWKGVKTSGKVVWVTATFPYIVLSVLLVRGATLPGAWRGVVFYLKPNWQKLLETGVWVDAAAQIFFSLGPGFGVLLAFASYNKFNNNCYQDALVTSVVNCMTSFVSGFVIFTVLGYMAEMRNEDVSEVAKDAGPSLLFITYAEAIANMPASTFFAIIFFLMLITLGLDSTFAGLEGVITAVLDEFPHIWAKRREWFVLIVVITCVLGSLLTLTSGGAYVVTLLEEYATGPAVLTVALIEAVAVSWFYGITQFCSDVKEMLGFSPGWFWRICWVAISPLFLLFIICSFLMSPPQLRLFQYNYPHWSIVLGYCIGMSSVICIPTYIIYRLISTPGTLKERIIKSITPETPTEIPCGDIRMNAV
# In short: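 Filtration-based radiodetection quantified loss of specific radioligand binding in rat forebrain membranes after 1 hour of chemical exposure, relative to DMSO. Chemicals were first tested in duplicate at 25 uM.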
compound,measurement,setting,value
CC(C)(c1ccc(O)cc1)c1ccc(O)cc1,outcome,[1],inactive
same,AC50,[2],8.34 µM (active) [middle of 4 runs]
same,AC50,[3],14.5 µM (active) [middle of 4 runs]
same,outcome,[4],inactive
same,outcome,[5],inactive
same,outcome,[6],inactive
same,outcome,[7],inactive
same,outcome,[8],inactive
same,outcome,[9],inactive
same,outcome,[10],inactive
same,AC50,[11],3.26 µM (active) [middle of 4 runs]
same,outcome,[12],inactive
CCOC(=O)NCCOc1ccc(Oc2ccccc2)cc1,AC50,[2],3.08 µM (active)
same,outcome,[13],inactive
same,outcome,[14],inactive
same,AC50,[15],11.7 µM (active)
same,AC50,[5],2.34 µM (active)
same,outcome,[5],inactive
same,AC50,[6],50 µM (active)
same,outcome,[6],inactive
same,outcome,[7],inactive
same,outcome,[8],inactive
C=CCOC(Cn1ccnc1)c1ccc(Cl)cc1Cl (stereo not given),AC50,[1],11.9 µM (active)
same,AC50,[5],58.3 µM (active) and 85.7 µM (active)
same,AC50,[6],78.5 µM (active) and 79 µM (active)
same,outcome,[7],inactive
same,outcome,[8],inactive
same,AC50,[16],0.775 µM (active)
same,outcome,[9],inactive
same,AC50,[10],0.142 µM (active)
same,outcome,[17],inactive
same,AC50,[18],0.159 µM (active)
same,outcome,[19],inactive
O=C(O)C1(C(=O)Nc2ccc(Cl)cc2Cl)CC1,outcome,[4],inactive
same,outcome,[13],inactive
same,outcome,[14],inactive
same,outcome,[15],inactive
same,AC50,[6],50 µM (active)
same,outcome,[7],inactive
same,outcome,[8],inactive
O=C(O)c1ccccc1,outcome,[3],inactive
same,outcome,[13],inactive
same,outcome,[14],inactive
same,outcome,[5],inactive
same,outcome,[6],inactive
same,outcome,[7],inactive
same,outcome,[8],inactive
CCN(Cc1c(F)cccc1Cl)c1c([N+](=O)[O-])cc(C(F)(F)F)cc1[N+](=O)[O-],outcome,[2],inactive
same,AC50,[13],3.54 µM (active)
same,AC50,[14],6.39 µM (active)
same,outcome,[15],inactive
same,outcome,[5],inactive
same,outcome,[6],inactive
same,outcome,[7],inactive
same,outcome,[8],inactive
same,outcome,[9],inactive
same,AC50,[10],15.3 µM (active)
same,outcome,[12],inactive
CCOC(=O)C(C)Oc1ccc(Oc2cnc3cc(Cl)ccc3n2)cc1 (stereo not given),outcome,[2],inactive
same,outcome,[13],inactive
same,outcome,[14],inactive
same,AC50,[15],43 µM (active)
same,outcome,[5],inactive
same,outcome,[6],inactive
same,outcome,[7],inactive
same,outcome,[8],inactive
same,outcome,[16],inactive
same,outcome,[9],inactive
same,outcome,[10],inactive
same,outcome,[17],inactive
same,outcome,[18],inactive
same,outcome,[19],inactive
CCOC(=O)c1ccc(O)cc1,outcome,[20],inactive
same,outcome,[13],inactive
same,outcome,[14],inactive
same,outcome,[15],inactive
same,outcome,[5],inactive
same,outcome,[6],inactive
same,AC50,[16],85.1 µM (active)
same,outcome,[9],inactive
same,AC50,[10],31 µM (active)
same,outcome,[17],inactive
same,outcome,[18],inactive
same,AC50,[19],37.7 µM (active)
same,outcome,[12],inactive
